# Screening data (PubChem BioAssay)
# BAZ2B inh: inhibitors of human BAZ2B bromodomain; hit rate 4.4% among 360,000; AID 504333; Potency, µM (titrated, usually from 114 µM), actives largely listed as inhibitors; AlphaScreen BAZ2B-H3K14Ac peptide displacement; note: nearly all actives have a fitted effect of over 60% in size
#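 AlphaScreen displacement of biotin-H3(5-23)K14Ac peptide (50 nM final) from BAZ2B (50 nM final) in PBS pH 7.4, 0.01% Tween-20; complex preformed 30 min RT, then compounds (top 110 uM) 30 min RT, beads 20 min dark.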
# CtBP-E1A blk: inhibitors of CtBP/E1A interaction; activity change, % (test concentration not listed); hit rate 0.49% among 340,000; AlphaScreen GST-E1A/His-CtBP binding, 1536-well; active compounds read low; in the data active = activity change below about -65%; inconclusive = mostly about -30% to -63%
#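 In 5 uL wells, 23 nL compound meets equimolar GST-E1A and His-CtBP (5X stock 125 nM each) for 2 h, 37 °C. Beads (5X, 50 ug/mL) then 1 h, 37 °C, dark.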
# Six1-Eya2 blk: blocks human Six1 binding to Eya2. hit rate 0.56% among 360,000. activity change, % (no concentration beside the values). AlphaScreen GST-Six1/His-Eya2 binding, biochemical; active compounds read low. Q15475+O00167; in the data active = activity change below about -65%; inconclusive = mostly about -30% to -63%
#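 AlphaScreen luminescence read after one hour at 37 °C in darkness. Pin-transferred compounds met GST-Six1 and His-Eya2 protein (5X stock 250 nM/500 nM) plus glutathione donor and Ni-chelate acceptor beads (5X, 50 ug/mL).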
# TDP1 block: inhibitors of human tyrosyl-DNA phosphodiesterase TDP1 | recombinant TDP1, AlphaScreen DNA substrate cleavage | Potency, µM (highest dose often 130 µM), most hits filed as inhibitors | hit rate 0.28% among 350,000 | AID 485290; note: nearly all actives have a fitted effect of over 40% in size
#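 E. coli-derived human Tdp1, 1 nM final. Cpd preinc 15 min RT; substrate 15 nM final, 5 min RT; AS bead mix 10 ug/ml final, 10 min RT. Signal loss = tyrosine-FITC cleavage. No-enzyme wells = max signal.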
# HP1b binding inh: HP1-beta chromodomain-methylated histone interaction inhibition | AlphaScreen HP1-beta / biotin-H3K9me3 peptide binding | AID 540317 | P83916 | Potency, µM (highest dose often 114 µM), hits mostly inhibitors | hit rate 0.56% among 390,000; note: nearly all actives have a fitted effect of over 70% in size
# Target sequence (P83916 whole entry, looked up): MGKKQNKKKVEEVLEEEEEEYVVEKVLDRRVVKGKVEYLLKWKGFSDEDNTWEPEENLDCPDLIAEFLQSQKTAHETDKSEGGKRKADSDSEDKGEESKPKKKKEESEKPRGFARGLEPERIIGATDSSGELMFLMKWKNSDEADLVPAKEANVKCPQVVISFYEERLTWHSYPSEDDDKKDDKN
#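 HP1-beta protein (50 nM final) preincubated 30 min at room temperature with biotinylated H3(1-18)K9me3 peptide (50 nM) in PBS pH 7.4, 0.01% Tween-20, then compound added for 30 min. AlphaScreen streptavidin donor/nickel chelate acceptor beads (10 ug/mL final), 30 min dark, luminescence read.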
# JMJD2A Tudor inh: blocks the human JMJD2A Tudor domain. O75164. AlphaScreen JMJD2A-Tudor / H3K4me3 peptide binding. Potency, µM (top dose mostly 114 µM), usual class: inhibitors. hit rate 4.4% among 390,000. AID 504339; note: nearly all actives have a fitted effect of over 50% in size
# JMJD2E confirm: confirmation of inhibitors of human JMJD2E demethylase | shares compounds with JMJD2A Tudor inh | Recombinant JMJD2E, FDH-coupled NADH fluorescence (FDH is formaldehyde dehydrogenase) | Potency, µM (top dose mostly 56.8 µM), most hits filed as inhibitors | hit rate 93% among 140 | AID 2677
# FDH counter: FDH (Pseudomonas putida) inhibition counter-screen; shares compounds with JMJD2A Tudor inh; hit rate 10% among 140; FDH enzyme assay, NADH fluorescence kinetic; AID 2680; Potency, µM (highest dose often 56.7 µM), usual class: inhibitors
# G9a confirm: inhibits human G9a histone lysine methyltransferase, hit confirmation. shares compounds with JMJD2A Tudor inh. G9a H3K9 monomethylation, AlphaScreen, 2 h. Potency, µM, most hits filed as inhibitors. hit rate 89% among 370. AID 588344; note: nearly all actives have a fitted effect of over 65% in size
# Target sequence (Q96KQ7 913-1193 limits assumed): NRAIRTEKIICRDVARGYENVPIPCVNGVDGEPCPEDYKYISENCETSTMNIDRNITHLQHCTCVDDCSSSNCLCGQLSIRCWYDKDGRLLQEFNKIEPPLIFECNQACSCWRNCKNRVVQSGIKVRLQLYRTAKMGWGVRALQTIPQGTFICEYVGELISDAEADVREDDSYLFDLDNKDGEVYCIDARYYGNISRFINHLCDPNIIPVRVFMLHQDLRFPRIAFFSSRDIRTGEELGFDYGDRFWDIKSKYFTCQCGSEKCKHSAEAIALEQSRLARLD
# RGS4 confirm: confirmation of human RGS4 inhibitors | RGS4 GAP activity, Transcreener GDP fluorescence polarization | shares compounds with JMJD2A Tudor inh | AID 602388 | Potency, µM, usual class: inhibitors | hit rate 80% among 25
# Target sequence (P49798 whole entry, looked up): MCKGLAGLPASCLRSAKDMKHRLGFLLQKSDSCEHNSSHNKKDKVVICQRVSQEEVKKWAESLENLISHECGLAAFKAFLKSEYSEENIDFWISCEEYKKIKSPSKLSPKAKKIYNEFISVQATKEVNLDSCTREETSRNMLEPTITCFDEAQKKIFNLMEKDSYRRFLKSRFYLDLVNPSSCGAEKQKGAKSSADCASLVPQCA
# Hits are given with their value; 0 = inactive; ? = inconclusive; - = no result shown; [ ] = another dose, or the depositor's remark. Compounds with a hit are over-represented: about 5.3% of the library has one in this group of screens. Unless noted, calls come from the whole dose curve; as a rule, active = well fitted curve in the direction sought with a large enough effect; inconclusive = small, poorly fitted or top-dose-only effect, or another doubt; inactive = no such curve, though single readings can be large; an effect the other way counts as inactive or inconclusive.
SMILES,BAZ2B inh,CtBP-E1A blk,Six1-Eya2 blk,TDP1 block,HP1b binding inh,JMJD2A Tudor inh,G9a confirm,others
O=C(Nc1ccc(N2CCCC2)cc1)c1ccc(Br)o1,?,0,0,0,0,?,0.71,
C=CCSc1nnc(-c2cc3c(C(F)(F)F)nn(C)c3s2)n1C,0,0,0,0,0,0,-,
CCOc1ccccc1NC(=O)CCNS(=O)(=O)c1ccc2c(c1)CCN2C(=O)C1CC1,0,-,-,0,0,0,-,
Cc1nnc(C)c2c(C)n(-c3ccc4ncccc4c3)c(C)c12,?,0,0,0,0,0,-,
c1cncc(-c2nc(-c3ccco3)cs2)c1,?,0,0,0,0,?,10,
Brc1ccc(C2Nc3cccc4cccc(c34)N2)s1,?,0,0,0,?,0,-,
CCOc1cccc(OCCCCN2CCCCC2)c1,?,0,0,0,?,?,-,
COc1ccccc1NC(=O)CN1CCCN(S(=O)(=O)c2ccc(Br)cc2)CC1,0,-,-,0,0,0,-,
CCOCCOC(=O)c1[nH]c2c(c1C)C(=O)CC(c1ccc(N(C)C)cc1)C2 (stereo unspecified),?,0,0,0,0,?,?,
Oc1ccc(NCc2ccccc2OCc2ccccc2)cc1,28µM,?,0,0,?,56µM,5.8,
O=C(Cn1ncc2c([nH]c3ccccc32)c1=O)Nc1cccc(C(F)(F)F)c1,0,-,-,0,0,0,-,
COc1cc(/C=C/C(=O)OCC(=O)Nc2cc(S(=O)(=O)N3CCCCC3)ccc2C)ccc1O,0,0,0,0,0,0,-,
Cc1ccc(NC(=O)CNc2ccc(OC(C)C)cc2)cc1,50µM,0,0,0,0,?,7.9,
CCCS(=O)(=O)N1CC(=O)N(c2ccc(Cl)cc2C)C(C)(C(=O)NC2CCCC2)C1 (stereo unspecified),0,-,-,0,0,0,-,
O=C(c1ccco1)n1nc(-c2ccccc2)nc1NCc1ccccc1Cl,0,-,-,0,0,0,-,
CCn1nnnc1NCc1ccc(N2CCCC2)cc1,0,0,0,0,?,20µM,10,
CCOc1ccc(C(=O)c2cnc3ccccc3c2N2CCN(CC)CC2)cc1,0,0,0,0,0,0,?,
COc1ccc(NC(=O)CC2C(=O)N(Cc3ccccc3)C(=S)N2CCN2CCOCC2)cc1 (stereo unspecified),0,0,0,0,0,0,-,
O=C(Nc1ccc([N+](=O)[O-])cc1Cl)c1cc(Cl)ccc1O,0,0,0,0,0,?,-,
Cc1cc2cc(C(c3nnnn3Cc3ccco3)N3CCc4ccccc43)c(=O)[nH]c2cc1C (stereo unspecified),?,0,0,0,0,?,-,RGS4 confirm=6.7
CC(=O)Nc1nonc1-c1nnc(SCC(=O)Nc2ccccc2)n1-c1ccccc1,0,-,-,0,0,0,-,
COC(=O)c1cc(NCc2ccc3c(c2)OCO3)ccc1N1CCOCC1,?,0,0,0,0,?,13,
CCN(CC)c1ccc(NC(=O)COC(=O)C23CCC(=O)N2c2ccccc2S3)cc1 (stereo unspecified),?,0,0,0,?,?,5,
Oc1c(C(Nc2nccs2)c2ccc(C(F)(F)F)cc2)ccc2cccnc12 (stereo unspecified),0,?,?,0,0,44.7µM,-,JMJD2E confirm=22.4µM;FDH counter=0
CN(C)c1ccc(NC(=O)CCSc2nc(-c3ccco3)cc(C(F)(F)F)n2)cc1,?,-,-,0,0,?,1.26,
SMILES,BAZ2B inh,CtBP-E1A blk,Six1-Eya2 blk,TDP1 block,HP1b binding inh,JMJD2A Tudor inh,G9a confirm,others
CC(C(=O)NC(=O)NC1CCCCC1)N1CCN(c2ccc(O)cc2)CC1 (stereo unspecified),?,0,0,0,79µM,22µM,0.56,
Cc1ccc(C)c(S(=O)(=O)N2CCN(Cc3ccc(O)c4ncccc34)CC2)c1,-,-85.8,-78.5,0,0,0,-,JMJD2E confirm=35.5µM;FDH counter=?
CCCOc1ccc(CSc2nnc(CCC)n2N)cc1,0,0,0,0,0,0,-,
O=[N+]([O-])c1cccc(/C=N/N=C\c2ccccc2)c1,0,0,0,-,0,0,-,
CCN(CC)c1ccc(NC(=O)Nc2cccc(C(C)=O)c2)cc1,31.6µM,?,0,0,0,35.5µM,3.17,
COc1ccc(NC(=O)CC2Sc3ncnn3C2=O)cc1 (stereo unspecified),0,0,0,0,0,?,0.632,JMJD2E confirm=3.16µM;FDH counter=0.282µM
COc1cc(OC)c(NC(=O)C2=C(C)C(=O)OC23CCN(C(C)=O)CC3)cc1Cl,0,-,-,0,0,0,-,
O=C(CSC1=NCCS1)N1CCc2ccccc21,0,0,0,0,0,0,1.59,
CCOC(=O)C1CCN(C(=O)Cc2ccc(-c3ccccc3)cc2)CC1,0,0,0,-,0,0,-,
COc1ccc2nc(NC(=O)CSc3nc(C)cc(=O)[nH]3)sc2c1,0,0,0,0,0,0,25.1,
O=C(C1CCCO1)N1CCN(Cc2c(O)ccc3ccccc23)CC1 (stereo unspecified),0,0,0,0,0,79µM,0.36,
CCOc1cc(-c2nnc(NC(=O)c3ccco3)o2)cc(OCC)c1OCC,0,0,0,-,0,0,-,
COc1cc(CNc2ccc(N3CCCC3)cc2)ccc1OCc1ccccc1,13µM,?,?,0,?,35µM,2.5,
CCn1c(SCC(=O)Nc2sc3c(c2C#N)CCCC3)nnc1-c1ccco1,0,0,0,0,0,0,28.3,
FC(F)(F)c1cc(C(F)(F)F)c2ccc(N/N=C/c3ccccc3)nc2n1,0,0,0,0,0,0,-,
O=C(Nc1nnc(C2=COCCO2)o1)c1ccc(Br)cc1,?,-,-,0,-,-,-,
COc1ccccc1C=NN1C(=O)CSC1=S,-,?,0,-,?,?,-,
